# Test results as given in the supplement of paper PMC5662767.
# Values joined by “and” are separate entries in the source; they are usually repeats but may differ in a detail not shown here. Equal values may be shown once. Where a name gives a salt, the structure may show the parent alone.
# Test system: Drosophila S2 cl14 SmoIP sensor cells
# Experiment: normalized SmoIP GFP fluorescence (untreated unstimulated = 0%, untreated Hh-stimulated = 100%); higher = more Smo activation sensor fluorescence
# Details: compound concentration: 2 uM, 24 h
# [1] = stimulation: Hh conditioned medium (+Hh)
# [2] = stimulation: mock conditioned medium (-Hh)
# 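Further: flow cytometry read-out as median GFP intensity of gated cells, compounds added 30 min before Hh-conditioned or mock medium, mock-treated cells serving as unstimulated baseline.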
SMILES,normalized SmoIP GFP fluorescence [1],normalized SmoIP GFP fluorescence [2]
CC(C(=O)O)c1ccc2c(c1)CC(=O)c1ccccc1S2 (centres undefined) [zaltoprofen],111%,-1.97%
O=C(Nc1cccc(Cl)c1)c1ccccn1,105%,-2.93%
N=C(N)NC(=N)NCCc1ccccc1 [Phenformin-hydrochloride],151%,-9.04%
Cn1cnc2c(F)c(Nc3ccc(Br)cc3F)c(C(=O)NOCCO)cc21,138%,23%
Cc1cc2c(F)c(Oc3ncnn4cc(OC[C@@H](C)OC(=O)[C@H](C)N)c(C)c34)ccc2[nH]1 [Brivanib-alaninate],117%,9%
CCOC(=O)C1=C(N)Oc2ccc(Br)cc2C1C(C#N)C(=O)OCC (centres undefined),97.9%,1.03%
CC(C)C(=O)Oc1ccc(CO)cc1[C@H](CCN(C(C)C)C(C)C)c1ccccc1 [Fesoterodine-fumarate-Toviaz],110%,-4.53%
O=C(/C=C/c1ccc(O)c(O)c1)OCCc1ccccc1 [caffeic-acid-phenethyl-ester],114%,71.8%
Cc1cc(N2CCOCC2)ccc1Nc1nc(NC2CCCCC2)c2[nH]cnc2n1,93.8%,-2.64%
COc1ccc([C@@H]2CC(=O)c3c(O)cc(O)cc3O2)cc1O [Hesperetin],111%,-18.9%
C=CCc1ccc(O)c(-c2ccc(O)c(CC=C)c2)c1 [Honokiol],104%,-9.22%
CNC(=O)c1ccccc1Sc1ccc2c(/C=C/c3ccccn3)n[nH]c2c1 [Axitinib],142%,28.7%
NCC(=O)Nc1ccc(-n2nc(C(F)(F)F)cc2-c2ccc3c(ccc4ccccc43)c2)cc1,100%,0.812%
COc1cc2ncnc(Nc3ccc(Cl)cc3F)c2cc1OC,99.3%,-4.13%
"Clc1ccc(Nc2nnc(Cc3ccncc3)c3ccccc23)cc1 [Vatalanib,Dihydrochloride-Salt]",125%,-9.22%
CCOC(=O)[C@H](CCc1ccccc1)N[C@@H](C)C(=O)N1Cc2cc(OC)c(OC)cc2C[C@H]1C(=O)O [moexipril-hydrochloride],126%,3.4%
O[C@H](CNC[C@@H](O)[C@H]1CCc2cc(F)ccc2O1)[C@@H]1CCc2cc(F)ccc2O1 [Nebivolol(Bystolic)],109%,19.8%
CN1C(=O)C(Cc2c[nH]c3ccccc23)NC1=S (centres undefined) [necrostatin-1],134%,-16.1%
CC(=O)Nc1nc(C)c(-c2ccc(Cl)c(S(=O)(=O)NCCO)c2)s1,130%,-1.13%
Nc1ncnc2c1c(-c1cnc3[nH]ccc3c1)nn2C1CCCC1,50.6%,-17.9%
C[C@@H]1CCO[C@H]2Cn3cc(C(=O)NCc4ccc(F)cc4F)c(=O)c(O)c3C(=O)N12,140%,-15.3%
CS(=O)(=O)N1CCc2c(-c3cnc(N)nc3)nc(N3CCOCC3)nc21,134%,-15.8%
Cn1cc(-c2ccc3nnc(C(F)(F)c4ccc5ncccc5c4)n3n2)cn1,96.1%,-2.42%
Cn1cc(-c2cnn3c(N)c(Br)c([C@@H]4CCCNC4)nc23)cn1,185%,5.65%

SMILES,normalized SmoIP GFP fluorescence [1],normalized SmoIP GFP fluorescence [2]
Cc1c(-c2ccccc2)oc2c(C(=O)OCCN3CCCCC3)cccc2c1=O [flavoxate-hcl],106%,0.474%
Nc1cccc(-c2cc3c(Oc4cccc(O)c4)ncnc3[nH]2)c1,96.5%,0.812%
CC(C)N(CCCNC(=O)Nc1ccc(C(C)(C)C)cc1)C[C@H]1O[C@@H](n2ccc3c(N)ncnc32)[C@H](O)[C@@H]1O,106% and 111%,-4.13% and -1.12%
CO[C@H]1C[C@@H]2CC[C@@H](C)[C@@](O)(O2)C(=O)C(=O)N2CCCC[C@H]2C(=O)O[C@H]([C@H](C)C[C@@H]2CC[C@@H](OC(=O)C(C)(CO)CO)[C@H](OC)C2)CC(=O)[C@H](C)/C=C(\C)[C@@H](O)[C@@H](OC)C(=O)[C@H](C)C[C@H](C)/C=C/C=C/C=C/1C [Temsirolimus],56.5%,-1.56%
Nc1nc(N)c(N=O)c(OCC2CCCCC2)n1,139%,12.5%
COc1cc(NC(=O)c2ccc(-c3ccc(Cl)cc3)o2)cc(OC)c1,115%,-1.97%
O=C(O)CCCCC(CCSCc1ccccc1)SCc1ccccc1 (centres undefined),112%,-1.63%
CCCC(CCC)C(=O)O [Divalproex-sodium],134%,-10.4%
O=C(O)/C=C/c1ccc(Cn2ccnc2)cc1 [Ozagrel],116%,-2.46%
Cc1c(NC(=O)OC[C@@H]2COCCN2)cn2ncnc(Nc3ccc4c(cnn4Cc4cccc(F)c4)c3)c12,128%,16.5%
COc1ccc(-c2ccc3c(N4CCOC[C@@H]4C)nc(N4CCOC[C@@H]4C)nc3n2)cc1CO,61.4%,-2.96%
CC(C)N(CCC(=O)c1ccc2ccccc2c1)Cc1ccccc1,119%,-19%
CN(C)C/C=C/C(=O)Nc1cc2c(Nc3ccc(F)c(Cl)c3)ncnc2cc1O[C@H]1CCOC1,121%,7.92%
CCc1cccc(CC)c1NC(=O)N1Cc2[nH]nc(NC(=O)c3ccc(N4CCN(C)CC4)cc3)c2C1,121%,3.18%
NC(=O)c1noc([C@H](CCCC2CCCCC2)CC(=O)NO)n1,126%,-6.97%
CC1=C(C(=O)OC(C)C)C(c2cccc([N+](=O)[O-])c2)C(C(=O)OC2CN(C(c3ccccc3)c3ccccc3)C2)=C(N)N1 (centres undefined) [azelnidipine],111%,-1.23%
C[C@@H](c1ncncc1F)[C@](O)(Cn1cncn1)c1ccc(F)cc1F [Voriconazole],101%,1.57%
Cc1cc(C#N)cc(C)c1Oc1nc(Nc2ccc(C#N)cc2)nc(N)c1Br [etravirine-tmc125],93.3%,-0.264%
COc1cc(OC)c(NC(=O)Nc2cc(C)on2)cc1Cl,114%,-5.98%
CNC(=O)Nc1ccc(-c2nc(N3CC4CCC(C3)O4)c3cnn(C4CCC5(CC4)OCCO5)c3n2)cc1,41.3%,-8.33%
N#Cc1c(O)c2c(-c3ccc(-c4ccccc4O)cc3)csc2[nH]c1=O,139%,6.28%
COc1cc2c(cc1Cc1cccc(Cl)c1F)c(=O)c(C(=O)O)cn2[C@H](CO)C(C)C [Elvitegravir],143%,-9.22%
Cc1cc2c(F)c(Oc3ncnn4cc(OC[C@@H](C)O)c(C)c34)ccc2[nH]1 [Brivanib],97.5%,0.489%
O=C1NC(=O)/C(=C/c2ccc3nccc(-c4ccncc4)c3c2)S1,175%,2.43%

SMILES,normalized SmoIP GFP fluorescence [1],normalized SmoIP GFP fluorescence [2]
CC1(C)CC(=O)c2c(C(F)(F)F)nn(-c3ccc(C(N)=O)c(N[C@H]4CC[C@H](O)CC4)c3)c2C1,178%,12.3%
Cc1cn(-c2cc(NC(=O)c3ccc(C)c(Nc4nccc(-c5cccnc5)n4)c3)cc(C(F)(F)F)c2)cn1 [Nilotinib],104%,-4.47%
Cn1c(=O)cc(N2CCC[C@@H](N)C2)n(Cc2cc(F)ccc2C#N)c1=O [trelagliptin],104%,3.18%
CC(COc1ccccc1)N(CCCl)Cc1ccccc1 (centres undefined) [Phenoxybenzamine-hydrochloride],148%,-12.4%
CC(C)(C)C#Cc1cc(N(C(=O)[C@H]2CC[C@H](C)CC2)[C@H]2CC[C@H](O)CC2)c(C(=O)O)s1,118%,10.4%
CCCOc1ccc(C(=O)OCCN(CC)CC)cc1N [proparacaine-hcl],111%,-2.48%
CN1CCN(c2nc(C3=C(c4c[nH]c5ccccc45)C(=O)NC3=O)c3ccccc3n2)CC1 [sotrastaurin-aeb071],131%,40.1%
COC(=O)N1CCN(Cc2cccc(NC(=O)Nc3ccc(C)nc3)c2F)CC1,125%,-11.4%
Cc1cc(C)c2c(c1)[C@@H](N(Cc1cc(C(F)(F)F)cc(C(F)(F)F)c1)c1nnn(C)n1)CCCN2CC1CCC(C(=O)O)CC1 (some centres undefined),105%,-5.15%
O=C(c1ccc(/C=C/c2n[nH]c3ccccc23)cc1)N1CCNCC1,83%,-1.34%
CNC(=O)c1ccc(C)c(-n2c(C)cc(OCc3ccc(F)cc3F)c(Br)c2=O)c1,130%,-8.41%
COc1cc2nc(N(C)CCCNC(=O)C3CCCO3)nc(N)c2cc1OC (centres undefined) [Alfuzosin-hydrochloride],101%,-2.42%
O=C1NCCc2[nH]c(-c3ccncc3)cc21,164%,-0.477%
O=C(O)c1ccc(C=C2SC(=S)N(c3cccc(C(F)(F)F)c3)C2=O)cc1 [cftrinh-172],121%,2.24%
C[C@@H](Oc1cc(-n2cnc3ccc(CN4CCN(C)CC4)cc32)sc1C(N)=O)c1ccccc1C(F)(F)F,113%,17.7%
C[C@H]1[C@H](C)CC[C@]2(C(=O)O)CC[C@]3(C)C(=CC[C@@H]4[C@@]5(C)C[C@@H](O)[C@H](O)[C@@](C)(CO)[C@@H]5CC[C@]43C)[C@H]12 [Asiatic-acid],143%,-15.4%
COc1ccc2cccc(CCNC(C)=O)c2c1 [Agomelatine],102%,5.66%
CC(=O)Nc1ccc(C(=O)Nc2ccccc2N)cc1 [ci994-tacedinaline],129%,-4.13%
CCO[C@@H]1OC(=O)C[C@@H]1NC(=O)[C@@H]1CCCN1C(=O)[C@@H](NC(=O)c1ccc(N)c(Cl)c1)C(C)(C)C,135%,-7.78%
CCc1ccc(OCc2ccccc2C(=O)Nc2ccc3nc(C)cc(N)c3c2)cc1,164%,14.4%
O=c1ncn2nc(Sc3ccc(F)cc3F)ccc2c1-c1c(Cl)cccc1Cl,79.3%,-2.64%
CC(=O)Nc1nc2c(Oc3cc(-c4ccc(C(F)(F)F)cc4)ncn3)cccc2s1,111%,-4.7%
O=C(CSc1nc2c(c(=O)n1-c1ccccc1)SCC2)Nc1ccc(-c2ccccc2)cn1,110%,-3.16%
COc1cc2c(N3CCN(C(=O)Nc4ccc(OC(C)C)cc4)CC3)ncnc2cc1OCCCN1CCCCC1 [Tandutinib-(MLN518)],99.7%,1.89%
